This passage reports growth results from PubChem BioAssay (NCI).

About 83,000 compounds went through this panel and 20% of them were active in at least one assay; those are over-represented in the sample as a whole.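 Cells were grown in 96-well plates and exposed to the test compound at a single concentration for 48 hours; results are reported as percent growth, with values below 10 considered active.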 Unmarked numbers belong to inactive results. Active and inactive are the calls of the source.

The assay concerns HL-60(TB) leukemia. Briefly: NCI-60 one-dose screen, 48 h (100 = growth as untreated, 0 = no growth, -100 = all killed). The conditions noted are these: 10 µM unless noted.
For the molecule `CC(C)=CCC[C@@H](C)[C@H]1CC[C@@]2(C)C3=C(CC[C@]12C)[C@@]1(C)CC[C@H](O)C(C)(C)[C@@H]1CC3`, the growth was 105%.

Consider `COC1OCC(OS(=O)(=O)c2ccc(C)cc2)C(OC(=O)c2ccccc2)C1OC(=O)c1ccccc1` (stereo not given), for which the growth is 25.4%. In the case of `COc1ccc(Cn2cc(COc3ccc4c5ccnc(C)c5n(CCCc5ccccc5)c4c3)nn2)cc1` it was -55.7% (active); in that of `COc1ccc(Cn2c(Br)c3c(c2-c2cc(OC)c(OC)c(OC)c2)CCc2sc(N)nc2-3)cc1`, -14.5% (active); in that of `C#CCN(CCCOc1ccc(Cl)cc1Cl)CCCSC(=O)CCCCCN1/C(=C\C=C2/CCCC(/C=C/C3=[N+](CCCCCC(=O)[O-])c4ccccc4C3(C)C)=C2Cl)C(C)(C)c2ccccc21`, -44.2% (active). With `CNc1ccc(Nc2cccc(C)c2)c2c1C(=O)c1ccccc1C2=O` the figure was 80.6%. In the case of `COc1ccc(C2=NN(c3ccc(S(N)(=O)=O)cc3)C(c3cn(-c4ccccc4)nc3-c3ccc(Cl)cc3)C2)cc1` (stereo not given) it was 84.5%; in that of `Cc1cc(N/N=C/c2nc(-c3ccc(Br)cc3)oc2C)c2cc(Cl)ccc2n1`, -0.0323% (active); in that of `C=C1C(=O)O[C@H]2[C@H]1CC/C(COC(=O)c1ccc(C(=O)O)s1)=C\CC[C@@]1(C)O[C@@H]21`, -31.4% (active).

For the molecule `COc1cc(N)c2ncccc2c1SC`, the growth was 107%. With `C=C(COC(C)=O)[C@H]1CC/C(C)=C/CC/C(C)=C/CC[C@@]2(C)O[C@H]2C1` the figure was 103%.

As for `COc1ccc(-c2nc(N)n(C(=S)Nc3ccccc3)n2)cc1`, the growth was 96.4%. On to `COc1ccc(OC)c(C2OC(c3ccc4ccccc4c3O)=NN2C(C)=O)c1` (stereo not given), for which the growth is 19%. Turning to `Ic1ccccc1-c1ccccc1`, the growth was 81.2%. With `CCN1CCC2(CC1)NC(=O)c1c(c3ccc(Cl)c(Cl)c3n1C)C2C#N` (stereo not given) the figure was 30.2%; with `O=C(Oc1ccccc1[N+](=O)[O-])C1CCCN1C(=O)OCc1ccccc1` (stereo not given), 58.9%; with `CSc1nc(-c2ccco2)c(C#N)c(=O)n1C`, 95.9%. In the case of `CCCCCCCCCCCCCCCCCCOc1ccccc1CCCOP(=O)(O)OCC[N+](C)(C)C` it was 21.9%.

Consider `COc1ccc(C2=NN(C(=O)COc3ccc(Cl)cc3)C(O)(c3cc(F)c(Cl)cc3Cl)C2)cc1` (stereo not given), for which the growth was 95%. In the case of `CC[C@H](C)[C@H](NC(=O)[C@@H](N)CCC(N)=O)C(=O)N[C@@H](Cc1ccc(O)cc1)C(=O)N[C@@H](CCCCN)C(=O)N[C@@H](CCCCN)C(=O)N[C@@H](Cc1ccc(O)cc1)C(=O)N[C@@H](CCCNC(=N)N)C(=O)N[C@H](C(=O)N[C@@H](Cc1c[nH]c2ccccc12)C(=O)N[C@@H](Cc1ccc(O)cc1)C(=O)N[C@@H](CCCNC(=N)N)C(=O)N[C@@H](CCCCN)C(=O)N[C@@H](C)C(=O)N[C@@H](Cc1c[nH]c2ccccc12)C(=O)N[C@@H](CCCCN)C(=O)N[C@H](C(=O)N[C@@H](CC(C)C)C(=O)NCC(=O)N[C@@H](CCCCN)C(=O)N[C@H](C(N)=O)C(C)C)C(C)C)[C@@H](C)O`, the growth was 13.9%. In the case of `CCCCCc1c(C)[nH]c(/C=C2\N=C(c3ccc[nH]3)C=C2Oc2ccc(OC)cc2)c1C` it was -39% [100 µM] (active); in that of `CCCCCCCC/C=C\CCCCCCCCOc1ccc(CC(=O)NCC[N+]2(C)CCCC2)cc1`, -31.6% (active); in that of `COc1cccc2c1C(=O)c1c(O)c3c(c(O)c1C2=O)CC(O)(/C(C)=N/NC(=O)CCCCC(=O)N/N=C(\C)C1(O)Cc2c(O)c4c(c(O)c2C(OC2CC(N)C(O)C(C)O2)C1)C(=O)c1c(OC)cccc1C4=O)CC3OC1CC(N)C(O)C(C)O1` (stereo not given), -9.19% [5 µM] (active). In the case of `Cc1cccc(NC(=O)CCc2ccc(N3C(N)=NC(N)=NC3(C)C)cc2)c1` it was 20.1%; in that of `CC(C)c1ccc(C(=O)Nc2nc3ccc(O)cc3s2)cc1`, 14.4%; in that of `CCCCCCCCCCCCCCCCC(=O)O`, 101%.

As to `C=C1C(=O)O[C@H]2[C@H]1CC/C(Cn1cc(Cn3ccc4cc(Cl)ccc43)nn1)=C\CC[C@@]1(C)O[C@@H]21`, the growth is -37.7% (active).

In the case of `N[C@H]1CCC[C@@H]1NCCCCN1C(=O)c2cccc3cc([N+](=O)[O-])cc(c23)C1=O`, the growth is 29.4%. With `Cc1ccc(O)c(C(=O)O)c1` the figure was 99.5%; with `CC1(C)[C@H](O)CC[C@]2(C)[C@@H]1CC[C@@]13C[C@@H](CC[C@H]12)[C@@](O)(CO)C3`, 106%.
